40 compounds from the supplement of paper PMC11732987, “Enantioselective OTUD7B fragment discovery through chemoproteomics screening and high-throughput optimisation” (Communications Chemistry, 2025) can be followed below.

The target in this assay is USP14 (UniProt P54578). The experiment in a line: log2 ratio of Biotin-Ahx-Ub-VS probe labelling (fragment/DMSO); higher = less target engagement (more negative = stronger competition), active = hit call of the paper (q ≤ 0.05, log2 ratio ≤ -1). To be noted: compound concentration: 200 uM; treatment time: 3 h. On the procedure: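 Competitive ABPP in HEK293T cell lysate. Lysates were treated with each chloroacetamide fragment at 200 µM for 3 h, then with Biotin-Ahx-Ub-VS (0.5 µM, 1 h), NeutrAvidin-enriched and analysed by diaPASEF LC-MS/MS. Protein LFQ was median-normalised; average log2 ratio is fragment/DMSO from an unpaired t-test (n=3 treated, n=44 DMSO). Hits: q ≤ 0.05, log2 ratio ≤ -1, unique peptides ≥ 2.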
Sequence of USP14 (P54578 whole entry, the tested form may be a part): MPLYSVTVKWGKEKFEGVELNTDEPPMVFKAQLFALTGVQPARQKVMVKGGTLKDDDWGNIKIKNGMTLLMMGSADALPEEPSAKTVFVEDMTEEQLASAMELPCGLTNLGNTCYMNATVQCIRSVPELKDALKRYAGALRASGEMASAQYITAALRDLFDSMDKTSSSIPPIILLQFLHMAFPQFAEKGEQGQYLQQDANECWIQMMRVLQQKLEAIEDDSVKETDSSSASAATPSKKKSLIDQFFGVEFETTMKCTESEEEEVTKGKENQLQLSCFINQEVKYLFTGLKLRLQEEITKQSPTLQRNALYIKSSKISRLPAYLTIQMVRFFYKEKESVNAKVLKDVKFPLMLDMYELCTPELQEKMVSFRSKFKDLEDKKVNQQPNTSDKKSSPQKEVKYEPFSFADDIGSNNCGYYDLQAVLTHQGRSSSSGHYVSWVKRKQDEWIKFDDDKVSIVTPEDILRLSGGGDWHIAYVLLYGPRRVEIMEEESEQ
With `Cl.O=C(CCl)N[C@H]1C[C@@H](n2cccn2)C1`, the “log2 ratio of Biotin-Ahx-Ub-VS probe labelling” value (“log2 ratio” below) was -0.208 (inactive).
Under `O=C(CCl)N1CC2(CCOCC2)C1` stands -0.191 (inactive).
In the case of `COc1cc(Cl)c(C)cc1NC(=O)CCl`, the “log2 ratio” value was -0.458 (inactive).
`Cc1c(NC(=O)CCl)c(=O)n(-c2ccccc2)n1C`: the “log2 ratio” value was -0.215 (inactive).
On to `O=C(CCl)Nc1ccc(Cl)c(F)c1`, for which the “log2 ratio” value is -0.481 (inactive).
Under `O=C(CCl)N1CCc2nc[nH]c2C1c1ccc(Cl)cc1` (stereo not given) stands -0.69 (inactive).
Consider `Cc1ccc(C)c(Oc2ccc(CNC(=O)CCl)cn2)c1.Cl`, for which the “log2 ratio” value was -0.371 (inactive).
As to `Cc1ccc(CC(CO)CNC(=O)CCl)cc1` (stereo not given), the “log2 ratio” value was -0.262 (inactive).
Turning to `O=C(CCl)N1CCC(C(=O)N2CCCCCC2)CC1`, the “log2 ratio” value was -0.204 (inactive).
As to `CCC(NC(=O)CCl)c1ccc(Cl)cc1` (stereo not given), the “log2 ratio” value is -0.332 (inactive).
In the case of `CC(NC(=O)CCl)c1ccc2[nH]ncc2c1` (stereo not given), the “log2 ratio” value was -0.802 (inactive).
As for `O=C(CCl)N1CCOCCC1c1ccccc1` (stereo not given), the “log2 ratio” value was -0.111 (inactive).
Then `CNC(=O)Cn1cc(NC(=O)CCl)cn1`, with -0.154 (inactive); and `O=C(CCl)N1CCOC(c2cccc(F)c2)C1` (stereo not given), with -0.3 (inactive).
Under `COc1ccc(C2CCCN2C(=O)CCl)c(OC)c1` (stereo not given) stands -0.545 (inactive); under `C/C(=C\CNC(=O)CCl)c1cnn(C)c1.Cl`, -0.247 (inactive).
Under `CCC1c2ccsc2CCN1C(=O)CCl` (stereo not given) stands -0.479 (inactive); under `CC(c1ccccc1)N(C)C(=O)CCl` (stereo not given), -0.237 (inactive); under `Cc1ccc(C)c(NC(=O)CCl)c1`, -0.687 (inactive).
Turning to `Cc1cnc2[nH]cc(CCNC(=O)CCl)c2c1`, the “log2 ratio” value is -0.111 (inactive).
Under `O=C(CCl)N1CCC(c2nc3ccccc3o2)CC1` stands -0.483 (inactive); under `O=C(CCl)NCc1ccc(N2CCOCC2)nc1`, -0.262 (inactive).
Then `Cc1ncc2c(n1)CCN(C(=O)CCl)C2`, with -0.161 (inactive); and `CS(=O)(=O)N1CCCN(C(=O)CCl)CC1`, with 0.105 (inactive).
Then `Cc1ccc(N(CCC#N)C(=O)CCl)cc1C`, with -0.623 (inactive); and `O=C(CCl)NC1CCS(=O)(=O)c2ccccc21` (stereo not given), with -0.152 (inactive).
With `O=C(CCl)NC1(c2ccc3c(c2)OCCO3)CCCC1`, the “log2 ratio” value was -0.293 (inactive).
Under `Cc1nc(CNC(=O)CCl)c2ccccn12.Cl` stands 0.113 (inactive); under `O=C(CCl)N(Cc1ccsc1)C1CC1`, -0.456 (inactive); under `Cc1cccc2nc(CCNC(=O)CCl)cn12.Cl`, -0.259 (inactive).
In the case of `O=C(CCl)N[C@H]1CCS(=O)(=O)c2ccccc21`, the “log2 ratio” value is -0.0969 (inactive).
Under `Cc1ccc(CN(CCO)C(=O)CCl)cc1` stands -0.249 (inactive); under `O=C(CCl)N1CCC[C@@H]1c1ccon1`, -0.652 (inactive); under `Cc1conc1C1CN(C(=O)CCl)C1`, -1.12 (active).
Then `Cc1ccc(CN(C)C(=O)CCl)o1`, with -0.0502 (inactive).
Under `Cc1n[nH]c2c1CN(C(=O)CCl)CC2` stands -0.903 (inactive); under `CN(C)C(=O)c1ccc(NC(=O)CCl)cc1`, -0.162 (inactive).
As for `O=C(CCl)Nc1cc2c(cc1Cl)OCCCO2`, the “log2 ratio” value was 0.135 (inactive).
Then `Cc1cccc(C(CNC(=O)CCl)N2CCOCC2)c1.Cl` (stereo not given), with 0.0229 (inactive); and `N#Cc1ccc(CNC(=O)CCl)cc1`, with -0.177 (inactive).
